Shown are actives, neighbours in structure and some others; about 2% of the full set was active somewhere.
PKA-R1A activ – activates the PKA-R1A holoenzyme complex; hit rate 0.083% among 340,000; PKA-R1A dissociation, Cy5-IP20 fluorescence polarization; scaled: DMSO 0%, 113 µM cGMP 100%; activation, % at 11.4 µM; P00514+P68181;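 active = percent activation above the mean of all tested compounds plus 3 SD, cut at about 19% in these data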;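 note: higher means more PKAc released from R1A so a rise in polarization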
MsrA act – bovine methionine sulfoxide reductase A activation. purified bovine MsrA, absorbance read-out. activation, % at 10.6 µM. hit rate 0.3% among 360,000. AID 602163; in the data active = activation above about 7.5%;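 note: 0% = vehicle and 100% = reference activator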
PKA-R2B act – activates the human PKA-R2B holoenzyme complex. PKA-R2B holoenzyme dissociation, Cy5-IP20 fluorescence polarization; R2B truncated from residue 108, S112A mutant; 0% DMSO only, 100% 113 µM cGMP. activation, % at 11.4 µM. P22694+P31323. AID 504700. hit rate 0.079% among 340,000;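 active = activation above a cutoff set at the mean over all compounds plus 3 SD, cut at about 18% in these data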;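 note: higher means more holoenzyme dissociation and a rise in polarization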
Target sequence (P31323 whole entry, looked up, other chains not shown, the tested form may be a part): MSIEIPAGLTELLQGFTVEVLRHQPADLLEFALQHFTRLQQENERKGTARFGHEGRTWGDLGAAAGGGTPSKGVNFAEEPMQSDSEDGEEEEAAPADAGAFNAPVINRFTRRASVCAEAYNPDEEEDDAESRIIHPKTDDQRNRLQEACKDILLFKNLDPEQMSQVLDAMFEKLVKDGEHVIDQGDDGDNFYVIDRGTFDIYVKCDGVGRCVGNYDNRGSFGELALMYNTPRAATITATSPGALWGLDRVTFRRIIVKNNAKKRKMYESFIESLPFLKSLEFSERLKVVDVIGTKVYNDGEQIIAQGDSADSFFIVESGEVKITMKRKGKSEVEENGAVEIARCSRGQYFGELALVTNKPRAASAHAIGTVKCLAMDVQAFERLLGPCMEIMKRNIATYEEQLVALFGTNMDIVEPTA
Mot1-301 SUMO – SUMOylation pathway inhibition by Mot1-301 growth rescue; S. cerevisiae Mot1-301 growth rescue, ATP luminescence, 38.5C; percent above DMSO median, 100 means doubled; growth rescue, % at 18.8 µM; hit rate 1% among 320,000;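 active = every valid replicate shows activation above 250% relative to neutral control wells; inactive = the rest, any valid replicate at or below 250%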;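 note: OY570 slx delta 5 strain wells were the positive control but not used for scaling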
MsrA inhibitor – inhibitors of bovine MsrA; inhibition, % at 15.5 µM; hit rate 0.75% among 360,000; purified bovine MsrA, absorbance read-out; AID 651718;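 note: 0% = vehicle wells with enzyme and 100% = reference inhibitor wells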
MsrA conf – bovine MsrA inhibition, confirmed; hit rate 41% among 2,300; purified bovine MsrA, absorbance read-out; inhibition, % at 15.5 µM; shares compounds with MsrA inhibitor;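 note: coupled to thioredoxin reductase with NADPH and selenocystamine and DMSO as substrate; 0% = vehicle only and 100% = full effect of reference inhibitor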
* hit, by the source's call. Cut-off read from the data, not from the text of the source, unless noted: active = inhibition above about 4.5%; inactive = the rest.

COC(=O)C1=C(C)N(C)C(=NCc2ccc(OC)cc2)NC1c1ccc(F)cc1 (stereo not given) was read as MsrA inhibitor 1.
`Cc1ccc(/C=N/NC(=O)c2ccc3nc[nH]c3c2)s1` gave PKA-R1A activ 0, MsrA act -3, PKA-R2B act -2, Mot1-301 SUMO -17, MsrA inhibitor 7.3* and MsrA conf 5.7*.
`C=CCN=C1NC(c2ccc(F)cc2)C(C(=O)OC)=C(C)N1C` (stereo not given) gave MsrA inhibitor 1.
`CC1(Oc2ccc(Cl)cc2)CCN(Cc2ccc(-c3ccccn3)cc2)C1` (stereo not given) gave MsrA act -5 and MsrA inhibitor 1.
Screening CC1C[N+](=C2C=C(N3CCOCC3)CC(C)(C)C2)CC(C)O1 (stereo not given) returned PKA-R1A activ -5, MsrA act -13, PKA-R2B act -3, Mot1-301 SUMO -18, MsrA inhibitor 11* and MsrA conf 6.7*.
CN(C)c1ccc(/C=N/NC(=O)c2ccco2)cc1 was read as PKA-R1A activ -16, MsrA act -3, PKA-R2B act -5, Mot1-301 SUMO 67, MsrA inhibitor 4.7* and MsrA conf 5.1*.
O=C(Nc1ccc2c(c1)OCO2)c1c(Cl)nc2sccn12 was read as PKA-R1A activ -3, MsrA act 1, PKA-R2B act 7, Mot1-301 SUMO -12, MsrA inhibitor 10* and MsrA conf 3.
`CC(/C=N/NC(=O)c1sc(N)nc1C)=C\c1ccccc1` gave PKA-R1A activ -11, MsrA act -4, PKA-R2B act -2, Mot1-301 SUMO -3, MsrA inhibitor 6.7* and MsrA conf 4.
`COc1ccc(/C=C/C(=O)O/N=C(\N)c2ccccn2)cc1OC` gave PKA-R1A activ -7, MsrA act -2, PKA-R2B act -1, Mot1-301 SUMO -4, MsrA inhibitor 4.8* and MsrA conf 4.
Cc1onc(-c2c(F)cccc2Cl)c1-c1ncc(-c2ccc(Cl)cc2)o1 was read as MsrA inhibitor -1.
Cc1sc2nc(CN3CCCC3)nc(Cl)c2c1C was read as PKA-R1A activ -15, MsrA act -4, PKA-R2B act -4, Mot1-301 SUMO -12 and MsrA inhibitor 0.
COc1ccc(/C=N/NC(=O)c2[nH]c(C)c(C(=O)N/N=C/c3ccc(OC)cc3)c2C)cc1 was read as PKA-R1A activ -7, MsrA act -4, PKA-R2B act 5, MsrA inhibitor 4.9* and MsrA conf 5.5*.
`O=C(Nc1ccccc1)c1cc(C2CCCCN2S(=O)(=O)Cc2cccc(C(F)(F)F)c2)on1` (stereo not given) gave MsrA act 5 and MsrA inhibitor 2.
For CCOC(=O)/C(C#N)=C1/C=CN(C)C=N1 the results were PKA-R1A activ -5, MsrA act -7, PKA-R2B act 0, Mot1-301 SUMO 8, MsrA inhibitor 7.4* and MsrA conf 5.7*.
Screening Cc1cc(C)c(Nc2n[nH]c(=S)s2)cc1C returned PKA-R1A activ 18, MsrA act 6, PKA-R2B act 1 and MsrA inhibitor 0.
`Cc1cccc(NC2=C(C#N)C(=O)NC3(CCCC3)S2)c1` gave PKA-R1A activ -1, MsrA act -3, PKA-R2B act -1, Mot1-301 SUMO 4 and MsrA inhibitor 1.
For COc1ccc(NC(=O)CN2C(=O)COc3ccc(S(=O)(=O)N4CCOCC4)cc32)cc1Cl the results were PKA-R1A activ 13, MsrA act 1, PKA-R2B act 0, Mot1-301 SUMO -9 and MsrA inhibitor -1.
Cc1cccc(C)c1NC(=O)C(NC=O)c1ccccc1Cl (stereo not given) was read as PKA-R1A activ 1, MsrA act 1, PKA-R2B act -12, Mot1-301 SUMO 1 and MsrA inhibitor -1.
Screening COc1ccc(/C=C(/C#N)C(=O)Nc2ccc(C)cc2C)cc1C(=O)O returned PKA-R1A activ -2, MsrA act -3, PKA-R2B act -5, Mot1-301 SUMO 8, MsrA inhibitor 7.0* and MsrA conf 6.1*.
